Measurements published in PubChem BioAssay.

What was measured:
[1] = test system: Botulinum neurotoxin type F light chain protease (Clostridium botulinum); assay: Botulinum neurotoxin type F light chain protease inhibition, multiplex microsphere flow cytometry, validation set (AID 588459); settings: multiplex microsphere protease substrate cleavage assay, at 10 µM, active compounds read high
[2] = target: Botulinum neurotoxin type A (Clostridium botulinum) (UniProt P0DPI0); assay: BoNT/A light chain protease inhibitors, biochemical, multiplex microsphere flow cytometry, validation set (AID 588460); settings: at 10 µM, active compounds read high
[3] = target: Lethal factor (Bacillus anthracis) (UniProt P15917); assay: Lethal factor protease inhibitors, Bacillus anthracis, multiplex microsphere cleavage assay, validation set (AID 588461); settings: flow cytometry, at 10 µM, active compounds read high

Measured: inhibition

COc1cc(NC(=O)COc2ccccc2)c(OC)cc1NC(C)=O
inactive: [1] -2.2% | [2] 1.2% | [3] -8.3%

Nc1c(C(=O)c2ccccc2)oc2ccccc12
inactive: [1] 1.8% | [2] 1% | [3] -7.3%

CCOC(=O)C1C(=O)OC2(CCOC(C)(C)C2)C1C(=O)OCC (stereo not drawn)
inactive: [1] -2.7% | [2] -0.2% | [3] -0.1%

CCN1/C(=C/C=C/C=C/c2sc3ccccc3[n+]2CC)Sc2ccccc21
inactive: [1] -1% | [2] 16.8% | [3] -36.6%

CCOc1ccccc1C(=O)NCCC(=O)O
inactive: [1] 2.8% | [2] 1.9% | [3] 0.2%

O=C(NC(CO)Cc1ccc([N+](=O)[O-])cc1)C(Cl)Cl (stereo not drawn)
inactive: [1] 0.6% | [2] -1.5% | [3] -1.4%

CC(=O)OCC(=O)C1=CCC2C3CCC4=CC(=O)C=CC4(C)C3(F)C(OC(C)=O)CC12C (stereo not drawn)
inactive: [1] 0.8% | [2] -0.6% | [3] 2.4%

CC(OC(=O)c1cc(=O)[nH]c2ccccc12)C(=O)c1ccccc1 (stereo not drawn)
inactive: [1] 2.3% | [2] -2.4% | [3] -6.9%

Cc1ccc(O)c(CCc2ccccc2)n1
inactive: [1] 1.3% | [2] 0.5% | [3] -5.5%

COc1ccc(C2=CC(=O)C=CC2=O)cc1
inactive: [1] -4.7% | [2] -1.3% | [3] -4.1%

Cn1nnnc1SCC1=C(C(=O)O)N2C(=O)[C@@H](NC(=O)[C@H](O)c3ccccc3)[C@H]2SC1
inactive: [1] 1% | [2] 0.9% | [3] 1.9%

COc1ccc(-c2c(NC(=O)c3ccco3)n(C)c3ccccc3c2=O)cc1
inactive: [1] 1.5% | [2] 0.4% | [3] -0.7%

COC(=O)c1ccc(COc2ccc3c(C)c(C)c(=O)oc3c2C)o1
inactive: [1] 1.9% | [2] -0.8% | [3] 0.2%

CC(C)(C)[C@]1(O)CCN2C[C@H]3c4ccccc4CCc4cccc(c43)[C@@H]2C1
inactive: [1] -2.1% | [2] 0% | [3] -2.4%

Nc1ccc2[nH]ncc2c1
inactive: [1] -1.8% | [2] -1.3% | [3] 2.9%

COc1cc2c(cc1OC)C(C)=NC1(CCCCC1)C2
inactive: [1] 9.8% | [2] 4.8% | [3] -0.4%

Cc1nc2cc3ccccc3cc2c(=O)[nH]1
inactive: [1] -2% | [2] 1.5% | [3] 3.7%

COc1cc(NS(=O)(=O)c2ccc(N)cc2)nc(OC)n1
inactive: [1] 1.2% | [2] 1.1% | [3] 0.1%

CC(CN1c2ccccc2Sc2ccccc21)N(C)C (stereo not drawn)
inactive: [1] -0.2% | [2] -1.5% | [3] -11.5%

CS(=O)(=O)NCc1ccc(C(=O)NCc2ccccc2)cc1
inactive: [1] 2.9% | [2] 0.5% | [3] -4.2%

COc1ccc(C2=C(CN(C)C)C(c3ccccc3)c3ccccc3O2)cc1 (stereo not drawn)
inactive: [1] -3% | [2] -3.7% | [3] -2.3%

CC12CCC(C(=O)NCc3ccc4c(c3)OCO4)(CC1=O)C2(C)C (stereo not drawn)
inactive: [1] 1.9% | [2] 1.2% | [3] 4.8%

O=C(c1cccc2ccccc12)C1CCCN(C(=O)CCN2CCCO2)C1 (stereo not drawn)
inactive: [1] 1.2% | [2] 1.1% | [3] 2.5%

CC(=O)N=c1sc(S(N)(=O)=O)nn1C
inactive: [1] 4.1% | [2] 0.8% | [3] 4.2%

CC[N+]1(CC)CC2=Cc3ccccc3CC2C1 (stereo not drawn)
inactive: [1] -1.1% | [2] 0% | [3] 3%

N#Cc1cc2c([nH]c1=O)CCCC2
inactive: [1] -0.1% | [2] -0.6% | [3] 2.6%

CC1(C)C(=O)OC(/C=C\c2ccccc2)C(C)(C)C1=O (stereo not drawn)
inactive: [1] 1.5% | [2] 0.1% | [3] 4.5%

C1CCC(C(CC2CCCCN2)C2CCCCC2)CC1 (stereo not drawn)
inactive: [1] -7.7% | [2] 0.4% | [3] -14.1%

O=C(NCCc1c[nH]c2ccccc12)c1cccnc1
inactive: [1] -2.9% | [2] -0.7% | [3] 1.1%

COc1ccc2cc[nH]c2c1
inactive: [1] -1.5% | [2] -0.4% | [3] 2.8%

c1ccc(Nc2cccc3c(Nc4ccccc4)cccc23)cc1
inactive: [1] -3.6% | [2] -3% | [3] -25.4%

Cc1[nH]c2ccccc2c1/C=C/c1nc2ccccc2c(=O)n1CCO
inactive: [1] 0% | [2] -0.4% | [3] 0.2%

CC1(C)[C@@H](O)CC[C@]2(C)[C@H]3C(=O)C=C4[C@@H]5C[C@@](C)(C(=O)O)CC[C@]5(C)CC[C@@]4(C)[C@]3(C)CC[C@@H]12
inactive: [1] 4.4% | [2] -1.5% | [3] -0.5%

Cc1occc(=O)c1O
inactive: [1] 2.1% | [2] 0.8% | [3] -1.7%

CCN1CCN(C(=S)c2ccc(OC)cc2)CC1
inactive: [1] 2.2% | [2] -0.9% | [3] 11.9%

CCOCc1cc(C)[nH]c(=O)c1C#N
inactive: [1] -0.2% | [2] 2.8% | [3] 2%

COc1cccc2cc(-c3ccccc3)c(=O)oc12
inactive: [1] -1.9% | [2] -1.7% | [3] 1.7%

O=C(/C=C/Sc1ccccc1)c1ccccc1
inactive: [1] -0.5% | [2] -0.8% | [3] -4.1%

CCCCC[C@H](O)/C=C/[C@@H]1[C@@H](CCCCCCC(=O)O)[C@@H](O)C[C@H]1O
inactive: [1] -2.9% | [2] -1.3% | [3] 0.1%

Cc1ccc(-n2cc(CNCCN3CCOC3=O)c(-c3ccc(F)cc3)n2)cc1
inactive: [1] -3.2% | [2] 1.5% | [3] -7.8%

CC1(C)C(=O)OC(C(=O)c2ccc(Cl)cc2)C(C)(C)C1=O (stereo not drawn)
inactive: [1] 1.9% | [2] 1.3% | [3] -3.1%

Cc1ccc(C(=O)Nc2ccc(O)cc2C(=O)O)cc1C
inactive: [1] 10.3% | [2] 2.6% | [3] 0.9%

O=C(NCc1ccc2c(c1)OCO2)c1ccc2c(c1)OCCO2
inactive: [1] 2% | [2] 0.7% | [3] -0.5%

O=C(/C=C/c1ccc2c(c1)OCO2)NCc1ccc(F)cc1
inactive: [1] -14.5% | [2] -2.4% | [3] -3.4%

CC(C)CN1CCN(Cc2ccc3ncccc3c2)CC1CCO (stereo not drawn)
inactive: [1] -0.3% | [2] 0.8% | [3] 0.5%

CC(=O)N(CCC1(c2ccc(C)cc2)CCOC(C(C)C)C1)Cc1ccco1 (stereo not drawn)
inactive: [1] -5.3% | [2] 0% | [3] -7.5%

O=C(c1ccco1)N(CCC(c1ccccc1)c1ccco1)Cc1ccco1 (stereo not drawn)
inactive: [1] -0.1% | [2] -0.1% | [3] 3.5%

Cc1cccc(N(C)C(=S)Oc2ccc3ccccc3c2)c1
inactive: [1] -0.1% | [2] -0.6% | [3] -4.3%

COc1ccc(S(N)(=O)=O)cc1C(N)=O
inactive: [1] 1.6% | [2] 0.4% | [3] -0.3%

COc1ccc(CCn2c(C)cc3c(c2=O)C(c2ccncc2)C(C#N)=C(N)O3)cc1OC (stereo not drawn)
inactive: [1] -1.2% | [2] -0.6% | [3] -6.7%

O=CNC1CCCc2c1[nH]c1ccc(Cl)cc21 (stereo not drawn)
inactive: [1] -1.4% | [2] 0.2% | [3] 1.6%

C=C(C)[C@@H]1CC=C(CN2CCC(N3CCC(C(=O)N4CCCC4)CC3)CC2)CC1
inactive: [1] 7.8% | [2] 0.8% | [3] -0.3%

CC1=NN(c2ccccc2)C(=O)C1
inactive: [1] 1.1% | [2] -3% | [3] 1.8%

C=CCC1(Cl)C(=O)C(Cl)=C(N2CCOCC2)C1(OC)OC (stereo not drawn)
inactive: [1] -1.2% | [2] -1.2% | [3] 0%

Cc1nc(C(=O)Nc2ccccc2Cl)cc2c1[nH]c1ccccc12
inactive: [1] -0.3% | [2] -0.9% | [3] -4.5%

COc1cc(Cl)cc2c1Sc1ccccc1/C2=C/CCN(C)C
inactive: [1] -4.5% | [2] -1.1% | [3] -16.6%
